# Compound activity from PubChem.
# Only some compounds are listed: those with a hit (about 5.4% of all), similar ones and a draw of the others.
# beta cell repl – induces beta-cell replication in MIN6 cells | MIN6 cells proliferation, ATPlite luminescence, 48 h; cells starved in 0.2% serum; 100% = growth in 10% serum | proliferation, % at 10 µM | hit rate 0.29% among 330,000 | AID 2380;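 active = compounds whose signal lies at least 3.5 SD above the mean of all wells on their plate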;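 also: 0% = DMSO-treated cells in low-serum medium and 100% = 10% serum control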
# SMARCA2 act – activators of SMARCA2 function; AID 652017; MG213 cells, MMTV-luciferase reporter, dexamethasone, overnight; activation, % at 9.1 µM; hit rate 1% among 370,000; in the data active = activation above about 7.8%;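 also: 0% = vehicle wells and 100% = reference activator wells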
# JMJD2C inh – blocks human GASC-1 demethylase activity. Q9H3R0. GST-JMJD2C(1-420) H3K9me3 demethylation, DELFIA europium. inhibition, % at 2.35 µM. hit rate 0.069% among 330,000;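 active = more than half of a compound's replicate wells show inhibition beyond 50%, single wells judged on their own value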;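 also: signal counts dimethyl H3K9 product captured on neutravidin plate; 0% = median of DMSO wells and 100% = 0.3 times that DMSO median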
# Target sequence (Q9H3R0 1-420 limits assumed): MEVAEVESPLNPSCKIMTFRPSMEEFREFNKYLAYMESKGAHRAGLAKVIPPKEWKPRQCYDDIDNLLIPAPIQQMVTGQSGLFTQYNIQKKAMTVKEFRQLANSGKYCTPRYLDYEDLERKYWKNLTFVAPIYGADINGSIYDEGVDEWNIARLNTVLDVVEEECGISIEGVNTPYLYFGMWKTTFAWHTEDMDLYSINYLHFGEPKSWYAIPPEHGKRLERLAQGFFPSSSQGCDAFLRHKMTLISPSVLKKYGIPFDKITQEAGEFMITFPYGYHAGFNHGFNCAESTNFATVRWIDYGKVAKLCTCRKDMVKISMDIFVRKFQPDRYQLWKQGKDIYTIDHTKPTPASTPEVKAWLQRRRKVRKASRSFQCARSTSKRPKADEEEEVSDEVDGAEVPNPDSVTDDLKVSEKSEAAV
# Granule exo inh – lytic granule exocytosis inhibition | TALL-104 LAMP-1 surface exposure, flow cytometry; cells stimulated with thapsigargin and PMA | inhibition, % at 10 µM | hit rate 0.66% among 360,000;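 active = inhibition above about 55%, limit read from the data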
# ALR inh – blocks human ALR sulfhydryl oxidase activity; P55789; purified ALR, DTT oxidation, H2O2 HRP-luminol luminescence; inhibition, % (no concentration beside the values); hit rate 3.8% among 290,000;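 active = mean replicate inhibition above about 79%, with every replicate also reaching it, limit read from the data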
# Target sequence (P55789 whole entry, looked up): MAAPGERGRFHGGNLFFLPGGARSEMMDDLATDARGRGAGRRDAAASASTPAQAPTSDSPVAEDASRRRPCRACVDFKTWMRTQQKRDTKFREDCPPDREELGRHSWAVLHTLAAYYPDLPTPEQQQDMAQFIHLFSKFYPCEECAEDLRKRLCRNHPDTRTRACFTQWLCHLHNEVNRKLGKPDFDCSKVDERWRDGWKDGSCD
# PfM18AAP inh-1 – PfM18AAP enzyme inhibition; recombinant PfM18AAP, H-Glu-NHMec fluorogenic cleavage; inhibition, % at 7.35 µM; hit rate 1.2% among 290,000;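 active = inhibition above the campaign mean inhibition over all tested compounds plus 3 SD, cut at about 28% in these data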;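 also: 0% = plate median of test compound wells and 100% = 2 mM ZnCl2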
# PfM18AAP inh-2 – confirmation of Plasmodium falciparum M18 aspartyl aminopeptidase inhibitors; shares compounds with PfM18AAP inh-1; recombinant PfM18AAP, H-Glu-NHMec fluorogenic cleavage; inhibition, % at 7.35 µM; hit rate 28% among 2,400;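 active = mean inhibition over replicate wells above the hit cutoff set for the earlier primary screen, cut at about 29% in these data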;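 also: 0% = median of test compound wells and 100% = 2 mM ZnCl2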
# CTSL1 confirm – Cathepsin L (human) inhibition, confirmation | shares compounds with PfM18AAP inh-1 | purified cathepsin L1, Z-Leu-Arg-MCA fluorescence | inhibition, % at 5.96 µM | 2,400 tested, under 10 active;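 active = average inhibition across replicates above the hit cutoff set in the earlier primary screen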;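 also: 0% = median of test compound wells and 100% = Z-Phe-Ala-diazomethylketone 1 µM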
# * marks the source's active call; other numbers are inactive results; ? = inconclusive; . = no result shown.
SMILES,beta cell repl,SMARCA2 act,JMJD2C inh,Granule exo inh,ALR inh,PfM18AAP inh-1,PfM18AAP inh-2,CTSL1 confirm
O=C(Oc1ccccc1O)c1cccc2ccccc12,-5,-1,55,-4,66,61*,5,0
Cc1ccc(C)c(C(=O)n2cnnc2N)c1,0,-4,8,-2,?,35*,51*,-2
Cn1ccnc1SCC(=O)NC1CCCC1,0,-1,13,-4,.,-8,.,.
Cc1cc(NO)nc(-c2ccc(Br)cc2)n1,-2,6,-3,-3,19,56*,32*,1
Cn1ccc(C(=O)NC(=S)Nc2ccc([N+](=O)[O-])cc2O)n1,-5,3,10,-7,15,34*,41*,-4
Cc1ccc(C(=O)NCCCNC(=O)c2ccccn2)cc1,-3,-1,14,-6,-7,2,.,.
Oc1ccc2c(c1)C1CCCC1(N1CCOCC1)O2 (configuration not stated),-2,-2,-1,-1,36,36*,-17,-4
Cc1nnc(N/N=C/c2cccc(OCc3ccc(Cl)c(Cl)c3)c2)n1N,0,7,1,0,-9,49*,-37,4
CC1=C(C(=O)OCc2ccccc2)C(/C=C/c2ccccc2)NC(=S)N1 (configuration not stated),0,-4,-17,21,-10,4,.,.
S=C(N/N=C/c1ccccc1)N1CCOCC1,1,5,-4,0,-9,34*,-40,35*
COC(=O)c1cc(-c2cccc(C(F)(F)F)c2)c(=O)n2c1CCC2,.,0,.,.,.,.,.,.
COc1cc(/C=C2\NC(=S)N(C)C2=O)ccc1O,-3,-1,-8,-7,99*,36*,16,4
Cc1cc(C(=O)Nc2ccc(Cl)c(Cl)c2)n(-c2ccccc2)n1,.,-1,.,.,.,.,.,.
CCOC(=O)c1c(C)n(C)c2ccc(OC(=O)c3ccc(N4C(=O)CCC4=O)cc3)cc12,-1,0,-7,-2,-1,57*,-58,2
CCOC(=O)c1sc(N=NC2=C(O)CCCC2=O)c(C(=O)OCC)c1C,-3,0,-19,-2,-10,35*,-41,2
O=C(NNc1ccc([N+](=O)[O-])cc1)c1ccco1,1,1,4,2,99*,69*,45*,4
CC(=O)Oc1ccc(/C=c2\sc3ncnn3c2=O)cc1,1,0,3,2,25,35*,-11,-7
COc1cc(OC)c2ccc(=O)oc2c1C(CCN1CCCC(C)C1)c1ccc2c(c1)OCO2 (configuration not stated),-1,1,-3,-10,-24,.,.,.
Cc1ccc(-n2c(=S)[nH]c3c(oc4ccccc43)c2=O)cc1,-1,1,7,-2,52,13,.,.
Cc1noc(C)c1C(=O)N1CCN(c2ncccn2)CC1,-1,-2,-12,-2,-15,3,.,.
O=C(CSc1nn(-c2ccccc2)c(=S)s1)Nn1cnnc1,-3,3,-19,-1,-4,53*,73*,0
O=[N+]([O-])c1ccc(NNC(=S)Nc2ccccc2)cc1,-3,.,8,-2,-25,39*,32*,-9
CC(C)[C@H]1Cn2nncc2Cn2c3ccccc3c(=O)n21,.,0,.,.,.,.,.,.
COCCN(C(=S)Nc1c(C)cc(C)cc1C)C(C)c1cccnc1 (configuration not stated),-4,0,6,0,-8,49*,9,-8
Cc1ccc(S(=O)(=O)N2CCOCC2)cc1NC(=O)CN1CCN(c2ccc(O)cc2)CC1,-4,-3,4,-3,97*,34*,8,0
SMILES,beta cell repl,SMARCA2 act,JMJD2C inh,Granule exo inh,ALR inh,PfM18AAP inh-1,PfM18AAP inh-2,CTSL1 confirm
CCN(CC)c1ccc(NS(=O)(=O)c2ccc(OC)cc2)cc1,-4,-2,-2,0,99*,32*,-27,1
COC(=O)c1nc(NNC(=O)c2ccccc2)sc1-c1ccccc1,-1,-4,-15,-14,13,46*,10,-2
C(=N\Nc1ccc2nncn2n1)/c1ccccn1,-4,0,-11,7,31,41*,-5,-5
Cc1ccc(NC(=S)C2=C(O)c3sccc3N(C)S2(=O)=O)cc1,-4,0,1,-1,11,49*,-32,5
COC(=O)C[C@H]1CC[C@H]2[C@H](COc3ccc(NC(=O)Cc4cccs4)cc3C(=O)N2C)O1,.,-1,.,.,.,.,.,.
O=C(Nc1ccc(C(=O)O)cc1)/C(=C\c1ccco1)NC(=O)c1ccco1,-2,-2,27,-6,40,32*,-44,1
COC(=O)c1ccc(Cn2ccc3ccc(-c4ccc5ccn(Cc6ccccc6)c5c4)cc32)cc1,.,-2,.,.,.,.,.,.
COC(=O)c1c(C)[nH]c(C(=O)/C=C/c2ccccc2Cl)c1C,-6,5,-5,-2,0,2,.,.
CC(=O)N1CCN(S(=O)(=O)c2ccc(C)cc2)C1c1ccc(N(C)C)cc1 (configuration not stated),1,1,9,-1,52,36*,-27,-1
Cc1nc2ccccn2c1C(=O)NNC(=O)Nc1ccccc1,-1,-2,1,0,28,66*,67*,0
CNC(=S)NNC(=O)c1cn(C)nc1C,0,2,7,-10,10,32*,19,-4
COc1cc2nc(CSc3ncn[nH]3)[nH]c(=O)c2cc1OC,-1,-1,-15,-1,-9,63*,66*,-4
C=CCN1C(=O)[C@@H](CC(=O)N2CCC(c3ccccc3)CC2)[C@]2(C(=O)OCC)CCCCC/C=C/12,.,-3,.,.,.,.,.,.
CCN1C(=O)CC(NNC(=O)c2ccccc2)C1=O (configuration not stated),-2,-2,10,3,-11,-11,.,.
O=C(O)CCCCCN1C(=O)/C(=C\c2ccncc2)SC1=S,0,1,8,-1,-32,-24,.,.
CC(C)c1nc(SCC(=O)N2CCCC2)c2ccccc2n1,2,3,1,2,-3,11,.,.
Nc1[nH]c(C(=O)c2ccccc2)c(-c2ccc3ccccc3c2)c1C(=O)NC1CC1,.,-1,.,.,.,.,.,.
O=S(=O)(NNc1nccc(C(F)(F)F)n1)c1cccc(Cl)c1Cl,1,2,5,83*,4,56*,14,6
COc1cccc(-c2nc(CS(=O)(=O)CC(=O)NC3CCC(C)CC3)c(C)o2)c1 (configuration not stated),1,-4,-1,20,31,-1,.,.
COc1ccc(C(=O)NCC(=O)OCCCOC(=O)CNC(=O)c2ccc(OC)c(OC)c2)cc1OC,3,-3,-6,-1,-8,2,.,.
O=C(NC1=NCCS1)c1cc(-c2ccc(F)cc2)nc2ccccc12,-2,-1,2,-7,0,4,.,.
